Laboratory results from PubChem BioAssay (NCATS).
Several values for one entry are separate records, joined by “and”; a condition that tells them apart may be missing. Identical values can stand only once. Inconclusive results are not listed. Activity calls are given as the source filed them. Unless noted, calls come from the whole dose curve; as a rule, active = well fitted curve in the direction sought with a large enough effect; inconclusive = small, poorly fitted or top-dose-only effect, or another doubt; inactive = no such curve, though single readings can be large; an effect the other way counts as inactive or inconclusive.

Key:
[1] = molecular target: Cellular tumor antigen p53 (Homo sapiens) (UniProt P04637); test: Primary qHTS for small molecule compounds that upregulate eGFP-tagged delta133p53alpha (in N-terminal) cells. (AID 2060322); details: NCI-H358 eGFP-delta133p53alpha fluorescence, 24 h; activation: hits give high values; note: nearly all actives have a fitted effect of over 75% in size; note: potency is the fitted concentration of half-maximal effect;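 for activation: cells pre-induced with doxycycline then dosed without doxycycline; series mostly up to about 56 µM; 0% = DMSO vehicle and 100% = reference activator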
Procedure, shortened: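 NCI-H358 cells pre-induced 24 h with 10 ng/ml doxycycline for eGFP-delta133p53alpha, plated dox-free and exposed 24 h at 37C to titrated compounds. Fixed, Hoechst-stained; gated GFP peak intensity by laser scanning cytometry, normalized to DMSO (0%) and 57.5 uM 5-azacytidine (100%).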

[2] = molecular target: Cellular tumor antigen p53 (Homo sapiens) (UniProt P04637); test: Primary qHTS for small molecule compounds that upregulate eGFP-tagged delta133p53alpha (in C-terminal) cells. (AID 2060324); note: potency is the fitted concentration of half-maximal effect
Procedure, shortened: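 Read-out: gated-cell GFP peak intensity (laser scanning cytometer), plate-normalized with DMSO as 0% activity, after 24 h compound exposure at 37C. Cells were C-terminal eGFP-tagged delta133p53alpha NCI-H358, doxycycline-induced (100 ng/ml, 24 h) before plating.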

[3] = molecular target: Aldehyde dehydrogenase, mitochondrial (Homo sapiens) (UniProt P05091); test: qHTS for Inhibitors of the Aldehyde Dehydrogenase Family (ALDH2) Validation screens (AID 2061302; active = well fitted inhibition curve with a large enough effect; title and protocol of this record describe different tests;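 note: plate controls were DMSO vehicle for no effect and maximal DPI positive control response for full effect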)
[4] = molecular target: Retinaldehyde dehydrogenase 3 (Homo sapiens) (UniProt P47895); test: qHTS for Inhibitors of the Aldehyde Dehydrogenase Family (ALDH1A3) Validation screen (AID 2061312); note: % is set by controls: 0 for no effect and ±100 for the full control effect; nearly all actives have a fitted effect of over 45% in size
[5] = BET inhibitor-based combinations targeting novel dependencies in MECOM-rearranged (r) AML: SET-2 cell line (AID 2202231); details: SET-2 AML cells viability, CellTiter-Glo luminescence, 48 h; viability: hits give low values, concentration not given here; note: nearly all actives have a fitted effect of over 35% in size; note: potency is the fitted concentration of half-maximal effect;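 for viability: plate controls were DMSO treated cells for no effect and wells without cells for full effect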
Procedure, shortened: (§1)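 Each compound was tested at eleven concentrations on cells seeded at 500/well. After two days' incubation, ATP-based luminescence reported viability; responses relative to DMSO and blank wells yielded AUC and cell-line-centred Z-AUC.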

[6] = BET inhibitor-based combinations targeting novel dependencies in MECOM-rearranged (r) AML: OCI-AML3 cell line (AID 2202232); details: Potency: OCI-AML3 viability; note: nearly all actives have a fitted effect of over 35% in size; note: potency is the fitted concentration of half-maximal effect
Procedure, shortened: as §1

[7] = BET inhibitor-based combinations targeting novel dependencies in MECOM-rearranged (r) AML: MV-4-11 cell line (AID 2202233); note: nearly all actives have a fitted effect of over 45% in size; note: potency is the fitted concentration of half-maximal effect
Procedure, shortened: (§2)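 First, 500 cells per well were seeded; next, drugs were pinned as 11-point doses; then plates sat 48 hr in the incubator; finally CellTiter-Glo was added and luminescence read, with AUC and Z-AUC computed.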

[8] = BET inhibitor-based combinations targeting novel dependencies in MECOM-rearranged (r) AML: UCSD-AML1 cell line (AID 2202235); note: nearly all actives have a fitted effect of over 40% in size; note: potency is the fitted concentration of half-maximal effect
Procedure, shortened: as §2

[9] = BET inhibitor-based combinations targeting novel dependencies in MECOM-rearranged (r) AML: AML-191 cell line (AID 2202236; note: nearly all actives have a fitted effect of over 35% in size; note: potency is the fitted concentration of half-maximal effect)
Procedure, shortened: as §1

[10] = BET inhibitor-based combinations targeting novel dependencies in MECOM-rearranged (r) AML: AML-194 cell line (AID 2202237; note: nearly all actives have a fitted effect of over 40% in size; note: potency is the fitted concentration of half-maximal effect)
Procedure, shortened: as §1

[11] = BET inhibitor-based combinations targeting novel dependencies in MECOM-rearranged (r) AML: HNT-34 cell line (AID 2202234); note: nearly all actives have a fitted effect of over 35% in size; note: potency is the fitted concentration of half-maximal effect
Procedure, shortened: as §2

Cellular tumor antigen p53 (Homo sapiens), sequence (P04637 whole entry, looked up): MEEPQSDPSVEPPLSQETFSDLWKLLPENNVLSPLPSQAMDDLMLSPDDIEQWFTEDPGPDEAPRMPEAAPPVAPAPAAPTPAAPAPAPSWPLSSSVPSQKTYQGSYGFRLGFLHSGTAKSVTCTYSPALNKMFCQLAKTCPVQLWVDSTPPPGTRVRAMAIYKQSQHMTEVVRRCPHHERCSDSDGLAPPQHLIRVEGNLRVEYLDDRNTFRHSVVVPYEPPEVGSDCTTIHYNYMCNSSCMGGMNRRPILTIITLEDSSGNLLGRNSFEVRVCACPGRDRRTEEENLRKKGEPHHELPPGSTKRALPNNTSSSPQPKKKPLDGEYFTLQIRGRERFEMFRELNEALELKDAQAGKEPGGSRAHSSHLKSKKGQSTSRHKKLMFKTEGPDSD

COc1cc(SC)ccc1C(=O)N1CCC(Cc2ccccc2)CC1
inactive: activation [1] 14.6% | Potency [2] | Potency [3] | Potency [4] | viability [5] 97% | Potency [6] | Potency [8] | Potency [9] | Potency [10]
active: Potency [7] 20.9 µM

CC(C)c1ccc2c(c1)c(SC(C)(C)C)c(CC(C)(C)C(=O)O)n2Cc1ccc(Cl)cc1
inactive: activation [1] 10.9% and -49% | Potency [2] | Potency [3] | Potency [4] | Potency [8]
active: Potency [6] 20.9 µM | Potency [7] 20.9 µM | Potency [11] 23.5 µM | Potency [9] 20.9 µM

CC(=O)N1CCN(c2ccc(OC[C@H]3CO[C@](Cn4ccnc4)(c4ccc(Cl)cc4Cl)O3)cc2)CC1
inactive: activation [1] -11.5% and -0.0769% | Potency [2] | Potency [3] | Potency [4] | Potency [6] | Potency [7] | Potency [11] | Potency [8] | Potency [9]

NCCc1ccc(O)c(O)c1
inactive: activation [1] -4.36% and 11.8% | Potency [2] | Potency [3] | Potency [4] | viability [5] 112% | Potency [8] | Potency [9] | Potency [10]
active: Potency [7] 18.6 µM

CC[C@H](C)C(=O)O[C@H]1CCC=C2C=C[C@H](C)[C@H](CC[C@@H]3C[C@@H](O)CC(=O)O3)[C@H]21
active: Potency [6] 11.8 µM
inactive: activation [1] -12.3% | Potency [2] | Potency [3] | Potency [4]

Clc1ccccc1C(c1ccccc1)(c1ccccc1)n1ccnc1
inactive: activation [1] -9.6% and -24.2% | Potency [2] | Potency [3] | Potency [4]
active: Potency [5] 18.6 µM | Potency [6] 16.6 µM | Potency [7] 18.6 µM | Potency [9] 23.5 µM

CN(C)CCC=C1c2ccccc2C=Cc2ccccc21
inactive: activation [1] 5.02% and 17.3% | Potency [2] | Potency [3] | Potency [4] | Potency [8]
active: Potency [6] 16.6 µM | Potency [7] 20.9 µM | Potency [11] 16.6 µM

CC(C[N+](C)(C)C)OC(N)=O (stereo unspecified)
inactive: activation [1] -5.86% and -4.18% and -40.2% | Potency [2] | Potency [3] | Potency [4] | viability [5] 116% | Potency [7] | Potency [9] | Potency [10]

CC1COc2c(N3CCN(C)CC3)c(F)cc3c(=O)c(C(=O)O)cn1c23 (stereo unspecified)
inactive: activation [1] 11.7% and -7% and 13.8% | Potency [2] | Potency [3] | Potency [4] | viability [5] 102% | Potency [7] | Potency [11] | Potency [8] | Potency [9] | Potency [10]

c1ccc([C@H]2CN3CCSC3=N2)cc1
inactive: activation [1] 15.3% and -0.374% | Potency [2] | Potency [3] | Potency [4] | viability [5] 112% | Potency [7] | Potency [11] | Potency [8] | Potency [9]

CC(C)NCC(O)COc1ccc(CCOCC2CC2)cc1 (stereo unspecified)
inactive: activation [1] -6.83% and 29.3% and -23.2% | Potency [2] | Potency [3] | Potency [4] | Potency [6] | Potency [7] | Potency [11] | Potency [8] | Potency [9] | Potency [10]

CC(C)(Oc1ccc(C2CC2(Cl)Cl)cc1)C(=O)O (stereo unspecified)
inactive: activation [1] -8.47% and 20.1% and -16.4% | Potency [2] | Potency [3] | Potency [4] | viability [5] 114% | Potency [7] | Potency [11] | Potency [8] | Potency [9] | Potency [10]

NC(=O)c1cccc(N)c1
inactive: activation [1] 7.85% | Potency [2] | Potency [3] | Potency [4] | viability [5] 120% | Potency [7] | Potency [11] | Potency [8] | Potency [9] | Potency [10]

Oc1ccc(/C=C/c2cc(O)cc(O)c2)cc1
active: Potency [6] 14.8 µM | Potency [7] 16.6 µM
inactive: activation [1] 1.67% and -36.3% | Potency [2] | Potency [3] | Potency [4]

CCN(CC)CCNC(=O)c1c(C)[nH]c(/C=C2\C(=O)Nc3ccc(F)cc32)c1C
active: Potency [1] 4.9 µM and 26.9 µM | Potency [2] 6.75 µM | Potency [5] 16.6 µM | Potency [6] 5.9 µM | Potency [7] 0.0468 µM | Potency [8] 3.72 µM | Potency [9] 3.72 µM | Potency [10] 4.68 µM
inactive: Potency [3] | Potency [4]

CN(C)C(=O)C(CCN1CCC(O)(c2ccc(Cl)cc2)CC1)(c1ccccc1)c1ccccc1
inactive: activation [1] 62.2% and -46.1% | Potency [2] | Potency [3] | Potency [4]
active: Potency [5] 14.8 µM | Potency [7] 20.9 µM | Potency [11] 20.9 µM

Clc1ccc(C(c2ccccc2Cl)C(Cl)Cl)cc1 (stereo unspecified)
inactive: activation [1] 18.6% and -1.36% and 29.2% | Potency [2] | Potency [3] | Potency [4] | viability [5] 70.3% | Potency [6] | Potency [9] | Potency [10]
